Assay outcomes from PubChem.
aSyn rescue – rescues yeast growth from alpha-synuclein toxicity; Yeast expressing alpha-synuclein, growth rescue, BacTiter-Glo, 24 h; Potency, µM (titrated, usually from 46.1 µM), hits mostly activators; 370,000 tested, 0.14% active; AID 652106; further: nearly all actives have a fitted effect of over 65% in size
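Rescue of yeast growth: cells expressing toxic alpha-synuclein, induced in galactose at OD600 0.02, incubated with compound 24 h at 30 C. ATP luminescence quantified growth; inhibitors of toxicity appear as activators.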
Abeta rescue – restores growth of yeast expressing A-beta42 peptide | yeast expressing A-beta42, growth rescue, OD600, 48 h; response scale: 0% DMSO, 100% iron-clioquinol control | Potency, µM (top dose mostly 46.1 µM), actives largely listed as activators | 410,000 tested, 0.063% active | AID 1347071; further: nearly all actives have a fitted effect of over 55% in size
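Yeast growth medium received pinned compounds, then yeast cells expressing toxic A-beta were added; plates incubated at 30 C for 48 hr. Growth read as absorbance at 600 nm, normalized to DMSO and equimolar FeCl3 plus clioquinol controls.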
TDP43 rescue – rescues yeast growth from TDP-43 toxicity; TDP-43 expressing yeast growth rescue, BacTiter-Glo, 24 h; Potency, µM (doses to about 46.1 µM), hits mostly activators; 410,000 tested, 1.8% active; AID 652104; further: nearly all actives have a fitted effect of over 50% in size
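Luminescence from BacTiter-Glo reports growth of TDP-43-expressing yeast after 24 hr at 30 deg C with compound. Cells were raffinose-pregrown to mid-log, then seeded in galactose medium at OD600=0.02.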
FUS yeast rescue – FUS proteinopathy suppression in yeast; S. cerevisiae FUS-expressing, growth rescue, OD600, 24 h; Potency, µM (titrated, usually from 76.6 µM), actives largely listed as activators; 390,000 tested, 0.24% active; AID 1347120; further: nearly all actives have a fitted effect of over 55% in size
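Steps: raffinose overnight preculture; dilution to OD 0.005 in 2% galactose minimal medium; compound addition (concentration series); 24hr at 30C, 99% humidity; absorbance read at 600 nm.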
Hits are given with their value; . = inactive; ? = inconclusive; / = no result shown. The list is not random: actives were taken first. Their share in the collection is about 2.1%. The call rests on the fitted dose curve; in most records, active means well fitted curve in the direction sought with a large enough effect; inconclusive means small, poorly fitted or top-dose-only effect, or another doubt; inactive means no such curve, though single readings can be large; an effect the other way counts as inactive or inconclusive.

SMILES	aSyn rescue	Abeta rescue	TDP43 rescue	FUS yeast rescue
O=c1c(-c2ccccc2)c(O)c2ccccc2n1-c1ccccc1	.	.	13µM	.
CN1C(=O)C(Cc2nc3ccccc3c(=O)n2-c2ccccc2)c2ccccc21 (configuration not stated)	.	.	.	.
COC(=O)C1=C(c2ccc(Cl)c(C(F)(F)F)c2)C[C@@H]2CC[C@H]1N2C(=O)NCCOc1ccccc1	.	.	22.4µM	22.4µM
Cc1nc2cc([N+](=O)[O-])ccc2c(=O)n1-c1ccccc1[N+](=O)[O-]	.	.	16µM	.
c1ccc2c(c1)CSc1ccccc1N2	.	.	20µM	.
O=C(O)CCC(=O)NCCC1=c2ccccc2=N/C1=C\c1c(O)n(Cc2ccc(F)cc2)c(=S)[nH]c1=O	.	.	.	20µM
Clc1ccccc1CN1CCN(c2ccccc2)CC1	.	.	.	.
Cc1ccc(S(=O)(=O)Cc2ccc(C(=O)N3CCC4(CC3)OCCO4)o2)cc1	.	.	.	.
COC(=O)C1=C(c2ccc(OC(F)(F)F)cc2)C[C@@H]2CC[C@H]1N2C(=O)NCCOc1ccccc1Cl	.	.	28.2µM	?
COC(=O)C1=C(c2cc3ccccc3s2)C[C@@H]2CC[C@H]1N2C(=O)NCc1ccc(F)cc1	?	.	10µM	?
Cc1cccc(C)c1-n1nnnc1C(c1cccc2ccccc12)N1CCC(n2c(=O)[nH]c3ccccc32)CC1 (configuration not stated)	.	.	22.4µM	.
CCC(=NCc1ccco1)c1c(O)n(C2CCCCC2)c(=O)[nH]c1=O	.	.	.	.
COc1cccc(-n2cnc3scc(-c4cccs4)c3c2=O)c1	.	.	17.8µM	.
O=S(=O)(c1ccccc1)C1CN1c1c(F)c(F)c(F)c(F)c1F (configuration not stated)	.	.	.	.
CC(=NCc1cccnc1)c1c(O)n(Cc2ccccc2)c(=O)[nH]c1=O	.	.	.	.
CC(=O)NC(Cc1ccc(N(CCCl)CCCl)cc1)C(=O)NC(C(=O)O)C(C)C (configuration not stated)	.	.	.	.
C=C(C=O)C[C@@H]1C[C@H](O)C2OC3C[C@]4(C)OC5/C=C\CC6OC7C(CC=CCC6OC5CCCC4OC3CC2O1)OC1CC2OC3CC(=O)OC3C[C@@H](C)C[C@@]2(C)OC1C[C@@H]7C (some centres not stated)	.	.	22.4µM	.
CC(C)(C)C(O)C(Oc1ccc(Cl)cc1)n1cncn1 (configuration not stated)	?	?	2.5µM	.
Cc1cc(C)c(C(=O)CN2CCOCC2)c(C)c1	.	.	?	.
Cc1cccc(-c2nc(CN3C(=O)CN=C(c4ccccc4)c4ccccc43)c(C)o2)c1	/	.	35.5µM	.
CC(C)(Oc1ccc(Cl)cc1)C(=O)OCC(=O)N1CCN(c2ccccc2)CC1	.	.	14µM	.
COC(=O)C1=C(c2ccc(Cl)c(C(F)(F)F)c2)C[C@@H]2CC[C@H]1N2C(=O)NCCO	.	.	.	.
CC(=O)[C@H]1CC[C@H]2[C@@H]3CCC4=CC(=O)CC[C@]4(C)[C@H]3CC[C@]12C	.	.	35µM	.
O=[N+]([O-])c1ccc(Cl)c([N+](=O)[O-])c1	.	.	11.2µM	.
COC(=O)C1=C(c2ccc3ccccc3c2)C[C@@H]2CC[C@H]1N2C(=O)NCc1ccco1	.	.	.	.
SMILES	aSyn rescue	Abeta rescue	TDP43 rescue	FUS yeast rescue
O=C(N/N=C/c1c(O)n(Cc2ccc(F)cc2)c(=O)[nH]c1=O)c1ccccc1	.	.	.	.
COC(=O)C1=C(c2ccc(-c3ccccc3)c(F)c2)C[C@@H]2CC[C@H]1N2C(=O)NCCc1ccccc1	.	.	?	?
COC(=O)C1=C(c2ccc(OC(F)(F)F)cc2)C[C@@H]2CC[C@H]1N2C(=O)NCCOc1ccccc1	.	.	?	?
COC(=O)C1=C(c2cc3ccccc3s2)C[C@@H]2CC[C@H]1N2C(=O)NCc1ccccc1	.	.	?	.
CCOc1ccc2nc(N3CCC(C(=O)N4CCC5(CC4)OCCO5)CC3)sc2c1	.	.	.	?
Cc1ccc2nc(-c3ccncc3)cc(C(=O)N3CCC4(CC3)OCCO4)c2c1	.	.	.	.
O=C(O)C1(Br)CC12c1ccccc1-c1ccccc12 (configuration not stated)	.	.	13µM	/
O=C1NCN(c2ccccc2)C12CCN(C(c1cc3ccccc3o1)c1nnnn1C1CCCCC1)CC2 (configuration not stated)	.	.	.	11µM
O=[N+]([O-])c1ccc(O)c([N+](=O)[O-])c1	.	.	.	.
O=c1[nH]c2ccccc2n1C1CCN(C(c2ccccc2OC(F)(F)F)c2nnnn2Cc2ccccc2)CC1 (configuration not stated)	.	.	.	20µM
CCCc1cc(N2CCN(c3cccc(C)c3C)CC2)n2cnnc2n1	/	.	15.8µM	.
COC(=O)C1=C(c2ccc(OC)c(OC)c2)C[C@@H]2CC[C@H]1N2C(=O)NCc1ccco1	.	.	.	.
COc1cc(OC)c2c(c1)O[C@@H](c1ccc(OC)c(OC)c1)[C@H](O)C2	.	.	.	?
O=C(COc1ccc(Cl)cc1)N1CCN(Cc2ccccc2)CC1	.	.	.	.
O=C(Nc1nccs1)C(Cl)(Cl)Cl	.	.	.	.
Cc1cc(C(=O)OCC(=O)Nc2ccc(F)cc2)c(C)n1C1CC1	.	.	35.5µM	/
Cc1ccc(-n2c(C)cc(/C=C3/C(=O)NC(=O)N(C)C3=O)c2C)cc1	.	.	.	.
Cc1ccc(-c2cc(C(F)F)n3ncc(C(=O)N4CCc5ccccc5C4)c3n2)cc1	.	.	15.8µM	.
Cc1ccc(NC(=O)COc2ccc(-c3nn(C)c(=O)c4ccccc34)cc2)cc1	/	.	?	.
CCCCN1C(=O)NC(=O)C2(Cc3c(nc4c(C)cccn4c3=O)N3CCc4ccccc4C32)C1=O (configuration not stated)	.	.	35.5µM	?
Cc1cc(C(=O)OCC(=O)Nc2cccc(F)c2)c(C)n1C1CC1	.	.	?	?
COc1cc(Cn2c(=O)oc3ccc(C)cc32)ccc1OC(C)C	.	.	35µM	.
O=C(Nc1cccnc1)c1c(O)c2c(n(Cc3ccccc3)c1=O)CCCC2	.	.	?	.
O=C(c1ccccc1Cl)N1CCC(c2nc3ccccc3s2)CC1	/	.	16µM	.
Cc1cc(=O)oc2c(C)c(OCC(=O)N3CCN(Cc4ccccc4)CC3)ccc12	.	.	.	.
CCc1ccc(-n2nc(C)c3c2NC(=O)CSC3c2ccc(OC)cc2OC)cc1 (configuration not stated)	/	.	.	?
Cc1ccc(NC(=O)CCSc2nnc(Cc3ccccc3)o2)cc1	.	.	17.8µM	/
